Compound activity: PubChem BioAssay, National Center for Advancing Translational Sciences (NCATS)
TDP1 block: inhibitors of human tyrosyl-DNA phosphodiesterase TDP1; recombinant TDP1, AlphaScreen DNA substrate cleavage; Potency, µM (series often up to 130 µM), most hits filed as inhibitors; 350,000 compounds, 0.28% hits; AID 485290; further: nearly all actives have a fitted effect of over 40% in size
Target sequence (Q9NUW8 whole entry, looked up): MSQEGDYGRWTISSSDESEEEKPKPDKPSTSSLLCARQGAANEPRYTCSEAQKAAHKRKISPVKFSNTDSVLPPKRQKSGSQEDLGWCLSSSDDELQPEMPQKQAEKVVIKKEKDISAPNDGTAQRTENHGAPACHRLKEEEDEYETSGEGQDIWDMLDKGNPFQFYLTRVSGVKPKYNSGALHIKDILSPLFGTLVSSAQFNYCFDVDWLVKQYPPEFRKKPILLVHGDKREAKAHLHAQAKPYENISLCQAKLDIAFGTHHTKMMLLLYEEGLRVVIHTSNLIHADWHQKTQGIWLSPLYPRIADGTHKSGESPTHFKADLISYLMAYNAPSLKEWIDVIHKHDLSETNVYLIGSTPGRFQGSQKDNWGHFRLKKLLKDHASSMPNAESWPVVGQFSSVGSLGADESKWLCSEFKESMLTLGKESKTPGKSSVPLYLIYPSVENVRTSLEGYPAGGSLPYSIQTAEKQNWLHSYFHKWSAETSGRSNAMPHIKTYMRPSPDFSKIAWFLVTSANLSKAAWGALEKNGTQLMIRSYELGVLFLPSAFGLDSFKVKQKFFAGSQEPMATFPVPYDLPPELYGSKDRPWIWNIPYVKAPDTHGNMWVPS
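Recombinant E. coli-expressed Tdp1 (1 nM) preincubated with compound 15 min at RT, then 5'-biotin/3'-phosphotyrosine-FITC DNA substrate (15 nM) added for 5 min. AlphaScreen beads (10 ug/ml) added, 10 min RT; tyrosine-FITC cleavage read as signal loss.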
TDP1 cell CPT: growth inhibition of DT40 Tdp1-/-;hTDP1 cells with camptothecin (screen for TDP1 inhibitors); 420,000 compounds, 12% hits; chicken DT40 Tdp1-/-;hTDP1 cells + 20 nM CPT, ATP luminescence, 48 h; Potency, µM (series often up to 46.2 µM), usual class: inhibitors; AID 686979; further: nearly all actives have a fitted effect of over 55% in size
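Chicken DT40 Tdp1-/- cells complemented with human TDP1, 400 cells/well, exposed to compounds plus 20 nM camptothecin for at least 48 h at 37 C; viability read as ATP content by CellTiter-Glo luminescence.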
TDP1 cell noCPT: qHTS for Inhibitors of human tyrosyl-DNA phosphodiesterase 1 (TDP1): qHTS in cells in absence of CPT. DT40 Tdp1-/- hTDP1 cells, no CPT, ATP luminescence, 48 h. Potency, µM (titrated, usually from 46.2 µM), usual class: inhibitors. AID 686978, 2013. 420,000 compounds, 15% hits; further: nearly all actives have a fitted effect of over 55% in size
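Luminescent ATP content (CellTiter-Glo) served as the growth readout. Knockout chicken DT40 cells expressing human TDP1 were exposed to compounds without camptothecin for a minimum 48 hr at 37 °C.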
Giardia killer: Giardia lamblia killing. Giardia lamblia trophozoite viability. activity change, % at 7.66 µM, hits read low. 340,000 compounds, 0.15% hits. AID 540267; in the data active means activity change below about -80%; inconclusive means between about -30% and that limit;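 further: parasites exposed to compound for two days anaerobically before the ATP read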
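Luminescent ATP signal served as the viability read-out, measured 15-30 min after adding ATP detection reagent to trophozoites that had been incubated with compounds for 48 hrs at 37 deg C anaerobically at 100 cells/well.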
ELG1 repair inh: inhibitors of ELG1-dependent DNA repair in HEK293T cells; HEK293T ELG1-luciferase reporter, luminescence, 16 h; DNA damage induced by 5-fluorouridine; Potency, µM (highest dose often 46.1 µM), most hits filed as inhibitors; 330,000 compounds, 2.3% hits; AID 504467; further: nearly all actives have a fitted effect of over 55% in size
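Overnight (16 hr) co-exposure of 2,000 cells/well to 5-fluorouridine and compound at 37 °C preceded detection. Luciferase was quantified via ONE-Glo luminescence; loss of signal denotes inhibition.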
IL1B secr inh: blocks inflammasome-driven IL-1 beta release; THP-1 LPS/ATP IL-1B secretion, AlphaLISA, 16 h; hits give low values; activity change, % at 57.5 µM; 360,000 compounds, 4.7% hits; AID 743279; in the data active means activity change below about -50%; inconclusive means mostly about -30% to -49%
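Secreted IL-1B measured by AlphaLISA bead assay after 16 h compound exposure of THP-1 cells; compounds (final up to 57.5 uM) added 1 h before LPS (250 ng/mL) and ATP (1.25 mM) stimulation; lower signal means less secretion.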
Large screens that a line does not name were inactive; ! = a repeat was not active. The list is not random: actives were taken first. Their share in the collection is about 19%. Unless noted, the call rests on the fitted dose curve; in most records, active means well fitted curve in the direction sought with a large enough effect; inconclusive means small, poorly fitted or top-dose-only effect, or another doubt; inactive means no such curve, though single readings can be large; an effect the other way counts as inactive or inconclusive.

CCc1c(C)c2ccc3c(c2oc1=O)CN(Cc1ccccc1)CO3	none (no result: TDP1 cell CPT, TDP1 cell noCPT, Giardia killer, ELG1 repair inh, IL1B secr inh)
COCCCNC(=O)c1ccc2c3c(onc13)-c1ccccc1C2=O	TDP1 cell CPT 7.31µM, TDP1 cell noCPT 14.6µM, ELG1 repair inh inconclusive, IL1B secr inh -98.0
O=C(NCCCNC(=O)c1ccccn1)c1ccc(Cl)cc1	none (no result: TDP1 block)
Cc1ccc2cc(CN(Cc3cccs3)C(=O)c3ccco3)c3nnnn3c2c1C	none (no result: TDP1 cell CPT, TDP1 cell noCPT, Giardia killer, IL1B secr inh)
COc1ccccc1C(=O)NC(=S)Nc1cccc2cc(O)ccc12	TDP1 cell CPT inconclusive, IL1B secr inh -85 (no result: TDP1 block, ELG1 repair inh)
COc1cccc(C2Nc3ccc4ccccc4c3C3=C2C(=O)CCC3)c1O (stereo unspecified)	TDP1 cell CPT inconclusive, TDP1 cell noCPT inconclusive (no result: TDP1 block)
CC(C)CC(=O)Nc1nc(-c2ccc(S(=O)(=O)N3CCOCC3)cc2)cs1	TDP1 cell CPT 13µM, TDP1 cell noCPT 16µM, ELG1 repair inh inconclusive
CC(=O)c1ccc(N2CCN(C(=O)c3cc4ccc5cccnc5c4[nH]3)CC2)cc1	TDP1 cell CPT 15µM, TDP1 cell noCPT 18µM (no result: Giardia killer, ELG1 repair inh, IL1B secr inh)
Cc1ccc(N2CCN(C(=O)c3nn(C)c4c3CS(=O)(=O)c3ccccc3-4)CC2C)cc1 (stereo unspecified)	TDP1 cell CPT 20.6µM!, TDP1 cell noCPT inconclusive
CCN(CC)CCCNC(=O)c1ccc2c(=O)n(CCc3ccccc3)c(=O)[nH]c2c1	TDP1 cell noCPT inconclusive (no result: Giardia killer, ELG1 repair inh, IL1B secr inh)
COC(=O)[C@@]12C[C@@H](CC(=O)N3CCN(C(=O)C4CC4)CC3)C(=O)N(Cc3cccc4ccccc34)C1=CCC(C)(C)C2	TDP1 cell CPT inconclusive, TDP1 cell noCPT 21µM (no result: TDP1 block, Giardia killer, ELG1 repair inh)
COc1ccc(NC(=S)NCC(c2ccco2)N2CCCC2)cc1 (stereo unspecified)	none
CC(=O)c1ccc(N2CCN(C(=O)Cc3ccccc3)CC2)c(F)c1	TDP1 cell CPT inconclusive, TDP1 cell noCPT inconclusive (no result: TDP1 block)
O=C(NCC(c1ccc2c(c1)OCO2)N1CCN(c2ccccc2)CC1)c1ccccc1 (stereo unspecified)	TDP1 cell CPT 13µM, TDP1 cell noCPT 10µM (no result: Giardia killer, ELG1 repair inh, IL1B secr inh)
CC(=O)Nc1nnc2n1CCS2	none (no result: Giardia killer, ELG1 repair inh, IL1B secr inh)
C/C=N\NC(=O)CNC(=O)CNC(=O)c1ccccc1	none
COc1ccc(NC(=O)c2cccc(N3CCCS3(=O)=O)c2)cc1OC	TDP1 cell CPT inconclusive (no result: Giardia killer, ELG1 repair inh, IL1B secr inh)
CC(=O)c1ccc(N2CCN(C(=O)CCCn3c(=S)[nH]c4cc5c(cc4c3=O)OCO5)CC2)cc1	ELG1 repair inh 18µM
Cc1cc(C(=O)OCC(=O)NCc2ccco2)c(C)o1	none
Cc1onc(-c2c(F)cccc2Cl)c1C(=O)OCC(=O)N(C)c1ccccc1	TDP1 cell CPT 1.3µM, TDP1 cell noCPT 0.92µM (no result: TDP1 block, Giardia killer, ELG1 repair inh)
O=C1COc2ccc(-c3cc(-c4ccccc4)c4c(n3)-c3cc(Cl)ccc3OC4)cc2N1	TDP1 cell CPT 3.26µM, TDP1 cell noCPT 1.16µM (no result: Giardia killer, ELG1 repair inh, IL1B secr inh)
CCc1c(O)nc(SC2CC(=O)N(c3ccc(F)c(Cl)c3)C2=O)[nH]c1=O (stereo unspecified)	none
O=C(O)CCNc1cc(N2CCN(C(=O)c3ccco3)CC2)c2noc3c2c1C(=O)c1ccccc1-3	IL1B secr inh -71
COc1cc(CCCN2C(=S)NC[C@@H]2Cc2ccccc2)cc(OC)c1OC	TDP1 cell CPT 26µM, TDP1 cell noCPT 16µM, ELG1 repair inh inconclusive
Cc1noc(C)c1-c1cncnc1N(C)Cc1ccco1	none (no result: TDP1 block, Giardia killer, ELG1 repair inh, IL1B secr inh)
CCCCCCSc1ccc([C@H]2N[C@@](C)(C(=O)OC)[C@H]3C(=O)N(C)C(=O)[C@@H]23)cc1	TDP1 cell CPT 21µM, ELG1 repair inh inconclusive, IL1B secr inh inconclusive
